Laboratory results published in PubChem BioAssay (NCATS).
“And” between values parts separate entries of the source, which are not always exact repeats. Identical values can stand only once. Results filed as inconclusive are left out. The source made the active and inactive calls. Unless noted, calls come from the whole dose curve; as a rule, active = well fitted curve in either direction with a large enough effect (not every such curve was filed as active); inconclusive = small, poorly fitted or top-dose-only effect, or another doubt; inactive = flat fitted curve, though single readings scatter.

What was measured:
[1] = molecular target: Lysosomal acid glucosylceramidase (Homo sapiens) (UniProt P04062); experiment: Glucocerebrosidase-p2 (AID 348; in the data active = potency below about 10 µM; note: potency is the fitted concentration of half-maximal effect); details: purified GBA, blue fluorogenic substrate, 40 min
How it was run: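 Compounds titrated from 0.6 nM upwards against 0.2 nM enzyme in pH 5.9 citric acid/KH2PO4, taurocholate, tween-20; blue fluorogenic substrate 80 uM, 40 min room temperature, stopped and read Ex 365/Em 440 for AC50.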

[2] = AP1 Signaling Pathway (AID 357); details: ME-180 AP-1-bla reporter, EGF-induced, beta-lactamase ratio, 5 h; note: % is set by controls: 0 for no effect and ±100 for the full control effect
How it was run: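 AP-1-bla ME-180 cells with beta-lactamase reporter under AP-1 response element, stimulated with EC50 EGF; compounds titrated, 5 hours at 37 degrees Celsius. CCF4 read at 460/530 nm ratio; positive and negative modulators judged by AC50.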

[3] = Stat Signaling Pathway (AID 446); details: ME-180 (cervical carcinoma) SIE beta-lactamase reporter, IL-6 stimulated, 5 h; at 7.69 µM (top of the series) unless noted;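 note: ME-180 cervical cancer cells given 40 pM IL-6 alongside compound; SIE-controlled beta-lactamase reporter measured as 460/530 nm FRET emission ratio; % is set by controls: 0 for no effect and ±100 for the full control effect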
How it was run: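 IL-6/STAT signaling read in ME-180 cells via an SIE beta-lactamase reporter. Stimulus was 40 pM IL-6 (its AC50) for 5 hrs, so both activation and inhibition register.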

[4] = molecular target: Glucocorticoid receptor (Homo sapiens) (UniProt P04150); experiment: GR-EFC Redistribution (AID 451; calls by dose curve; note: potency is the fitted concentration of half-maximal effect); details: CHO-K1 GR-EFC translocation, beta-gal luminescence, 2 h
How it was run: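 Translocation of GR-ED fusion to nuclear EA restores b-gal, read by luminescence after 1 h room-temperature detection. Engineered CHO-K1 biosensor cells, 1,000/well, exposed 2 h at 37 C to titrations up to 46 uM final.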

[5] = molecular target: Mitogen-activated protein kinase 10 (Mus musculus) (UniProt Q61831); experiment: JNK3 AlphaScreen Assay (AID 530); details: JNK3 lysate, c-Jun phosphorylation; series mostly up to 57.1 µM;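 note: kinase came from lysate of stimulated human HepG2 cells; signal reports phosphorylation of biotinylated GST-cJun 1-79 at Ser73 with 10 µM ATP; % is set by controls: 0 for no effect and ±100 for the full control effect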
How it was run: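 Room-temperature AlphaScreen kinase assay; pre-activated HepG2 lysate as JNK3 source, biotin-GST-cJun(1-79) substrate, 10 uM ATP, compound 15 min preincubation.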

[6] = molecular target: 3',5'-cyclic-AMP phosphodiesterase 4B (Homo sapiens) (UniProt Q07343); experiment: qHTS Assay for Inhibitors of PDE-IV (AID 607; active = well fitted activation curve with a large enough effect in the main read-out, with a control signal flat, not every such curve was filed as active; note: % of control where 0% means no effect); details: HEK293 ACTOne CNG channel cells, membrane potential fluorescence; series mostly up to 22.9 µM
How it was run: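 Live HEK293 cells with a modified cyclic nucleotide-gated (CNG) channel report intracellular cAMP via membrane-potential dye fluorescence (ex 535/em 590 nm). Endogenous PDE-IV was targeted. Compounds were tested at up to 22.9 uM final; RO 20-1724 100 uM served as control.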

[7] = qHTS Assay for Lipid Storage Modulators (AID 1519; calls by dose curve); details: Drosophila S3 cells, BODIPY lipid droplet/cell ratio, laser cytometry, cells loaded with oleic acid
How it was run: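 Cells seeded at 5,000 per well were treated with compounds over a concentration series and loaded with oleic acid (400 uM, as added). Lipid droplet fluorescence (488 nm excitation, 500-530 nm channel) was read by laser-scanning cytometry and normalized to 20 uM Triacsin C.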

[8] = NFAT Signaling Pathway (AID 444); details: Jurkat NFAT-bla M1, carbachol, beta-lactamase ratio, 5 h;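 note: carbachol stimulus at about its EC50 of 1 µM final; % is set by controls: 0 for no effect and ±100 for the full control effect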
How it was run: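 Read-out: CCF4 FRET ratio (460 nm/530 nm) after 1 h RT dye loading, used for %activity and AC50 from titration series. Cells: Jurkat NFAT-β-lactamase/M1 line, treated with compound plus 1 uM carbachol for 5 h, 37 °C.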

[9] = molecular target: Cytochrome P450 3A4 (Homo sapiens) (UniProt P08684); experiment: qHTS Assay for Activators of Cytochrome P450 3A4 (AID 885; active = well fitted curve in the direction sought with a large enough effect; an effect the other way counts as inactive or inconclusive; note: nearly all actives have a fitted effect of over 65% in size); details: recombinant CYP3A4, Luciferin-PPXE luminescence, 60 min; series mostly up to 57.1 µM
How it was run: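 Quantitative HTS format: compounds preincubated with 20nM human CYP3A4 and Luciferin-PPXE substrate at KM, reaction started by NADPH regeneration, stopped after 60 min, luciferase luminescence read 20 min later.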

[10] = molecular target: Cytochrome P450 2D6 (Homo sapiens) (UniProt P10635); experiment: qHTS Assay for Inhibitors and Substrates of Cytochrome P450 2D6 (AID 891; active = well fitted curve in the direction sought with a large enough effect; an effect the other way counts as inactive or inconclusive; note: potency is the fitted concentration of half-maximal effect; nearly all actives have a fitted effect of over 60% in size); details: recombinant CYP2D6, luciferin-ME EGE luminescence; series mostly up to 57.1 µM
How it was run: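 Human CYP2D6 (5 nM) with 30 uM Luciferin-ME EGE (at Km) in 100 mM KPO4, compound preincubated 10 min, then NADPH regeneration system for 60 min at room temperature. Luciferin read by luminescence; normalized to 1.43 uM quinidine.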

[11] = molecular target: Cytochrome P450 1A2 (Homo sapiens) (UniProt P05177); experiment: p450-cyp1a2 (AID 410; calls by dose curve; note: potency is the fitted concentration of half-maximal effect); details: recombinant CYP1A2, luciferin-ME demethylation, luminescence; series mostly up to 57 µM
How it was run: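 Human CYP1A2 (20nM) demethylated Luciferin-ME at its Km (100uM) in 100mM KPO4. After 10 min compound preincubation, NADPH regeneration ran the reaction 60 min at room temperature. Luciferin was read by luminescence, normalized to 57 uM furafylline.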

[12] = molecular target: Glucocorticoid receptor (Homo sapiens) (UniProt P04150); experiment: GR-GFP Redistribution (AID 450;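 active = compounds whose dose series gives a full or clear partial fitted curve of increased nuclear translocation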; note: potency is the fitted concentration of half-maximal effect); details: U2OS GR-GFP nuclear translocation, laser cytometry, 2 h
[13] = molecular target: Guanine nucleotide-binding protein G(i) subunit alpha-1 (Homo sapiens) (UniProt P63096); experiment: qHTS Assay for Inhibitors of RGS12 GoLoco Motif Activity (Green Fluorophore) (AID 879; active = well fitted curve in the direction sought with a large enough effect; an effect the other way counts as inactive or inconclusive;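 note: 0% = labeled peptide with Gαi1 and full inhibition = labeled peptide alone without protein; negative values mean loss of peptide binding seen as reduced polarization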); details: Galphai1/FITC-RGS12 GoLoco peptide, fluorescence polarization; series mostly up to 57.1 µM
How it was run: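 Fluorescence polarization assay: 50 nM Gαi1 with 10 nM FITC-labeled RGS12 GoLoco peptide in 10 mM Tris pH 7.5, 150 mM NaCl, 0.1 mM GDP, 0.05% NP40, 10 min at room temperature with compound.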

[14] = qHTS Assay for Identification of Small Molecule Agonists for Thrombopoietin (TPO) Signaling Pathway (AID 917; active = well fitted curve in the direction sought with a large enough effect; an effect the other way counts as inactive or inconclusive; note: % is set by controls: 0 for no effect and ±100 for the full control effect); details: TPO signaling pathway reporter cells, agonist qHTS, stimulated with TPO at its EC50; series mostly up to 38.5 µM
How it was run: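 Murine Ba/F3 cells stably expressing human TPO receptor and a Glycoprotein IIb promoter–luciferase reporter were IL-3-starved overnight, then treated with compounds plus TPO (26 pM final, its EC50) for 24 hrs at 37 C; luminescence was read.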

[15] = molecular target: Pyruvate kinase (Leishmania mexicana) (UniProt Q27686); experiment: qHTS Validation Assay for Inhibitors of Leishmania Mexicana Pyruvate Kinase (AID 945; active = well fitted curve in the direction sought with a large enough effect; an effect the other way counts as inactive or inconclusive;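 note: 0% = DMSO only neutral control wells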); details: purified L. mexicana pyruvate kinase, enzyme activity, E451W mutant enzyme; series mostly up to 57.5 µM
How it was run: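 Purified LmPYK (E451W mutant, 0.2 nM) was incubated 1 h at room temperature with 0.5 mM PEP and 0.1 mM ADP in 50 mM imidazole pH 7.2, 50 mM KCl, 7 mM MgCl2; ATP formed was read by PKLight luminescence, normalized to DMSO wells.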

[16] = molecular target: Alpha-galactosidase A (Homo sapiens) (UniProt P06280); experiment: Counterscreen for Glucocerebrosidase Inhibitors: qHTS Assay for Human alpha-Galactosidase at pH 4.5 (AID 992; active = well fitted curve in the direction sought with a large enough effect; an effect the other way counts as inactive or inconclusive; note: 0% is about no effect); details: purified enzyme, fluorogenic substrate; series mostly up to 76.9 µM
How it was run: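 Read-out is 4-methylumbelliferone fluorescence (365 nm excitation, 440 nm emission) after a pH 10 NaOH/glycine stop. Reactions held 2 nM enzyme and 80 uM substrate at pH 4.5 for 20 min at room temperature.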

[17] = molecular target: alpha-glucosidase (Oryza sativa, rice) (UniProt Q653V4); experiment: Counterscreen for Glucocerebrosidase Inhibitors: qHTS Assay for Rice alpha-Glucosidase at pH 5.0 (AID 997; active = well fitted curve in the direction sought with a large enough effect; an effect the other way counts as inactive or inconclusive;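 note: 0% = full activity with enzyme and -100% = basal without enzyme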); details: rice alpha-glucosidase enzyme activity; series mostly up to 76.9 µM
How it was run: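 Rice alpha-glucosidase (4 nM final) with 400 uM 4-methylumbelliferyl-alpha-D-glucopyranoside in citrate buffer pH 5.0, 20 min at room temperature, stopped at pH 10; fluorescence 365/440 nm, compounds 0.7 nM–77 uM, AC50 from Hill fits.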

[18] = at 7.69 µM (top of the series) unless noted
[19] = measured here: cell count channel max response
[20] = measured here: lipid channel max response

Glucocorticoid receptor (Homo sapiens), sequence (P04150 whole entry, looked up, the tested form may be a part): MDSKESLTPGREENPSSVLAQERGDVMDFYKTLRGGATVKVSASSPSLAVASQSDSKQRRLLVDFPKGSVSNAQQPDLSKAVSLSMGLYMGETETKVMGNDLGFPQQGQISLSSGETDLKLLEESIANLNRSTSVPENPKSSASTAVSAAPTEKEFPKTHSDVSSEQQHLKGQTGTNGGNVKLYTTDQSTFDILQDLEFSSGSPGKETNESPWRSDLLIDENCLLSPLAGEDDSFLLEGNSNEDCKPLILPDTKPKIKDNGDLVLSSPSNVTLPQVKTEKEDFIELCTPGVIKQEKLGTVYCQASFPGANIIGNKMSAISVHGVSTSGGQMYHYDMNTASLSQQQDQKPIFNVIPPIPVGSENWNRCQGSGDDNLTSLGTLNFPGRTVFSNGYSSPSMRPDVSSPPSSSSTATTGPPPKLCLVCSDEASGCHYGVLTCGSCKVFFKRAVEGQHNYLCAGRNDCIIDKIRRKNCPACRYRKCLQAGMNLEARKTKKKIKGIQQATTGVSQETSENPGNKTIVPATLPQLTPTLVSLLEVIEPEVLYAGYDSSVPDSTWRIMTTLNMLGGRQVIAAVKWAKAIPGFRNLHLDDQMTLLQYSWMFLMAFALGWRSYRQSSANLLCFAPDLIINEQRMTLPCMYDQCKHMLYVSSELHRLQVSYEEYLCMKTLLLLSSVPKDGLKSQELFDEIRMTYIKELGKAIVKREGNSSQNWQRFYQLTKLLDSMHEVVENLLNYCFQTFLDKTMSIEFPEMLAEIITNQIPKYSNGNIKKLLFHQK
Lysosomal acid glucosylceramidase (Homo sapiens), sequence (P04062 whole entry, looked up): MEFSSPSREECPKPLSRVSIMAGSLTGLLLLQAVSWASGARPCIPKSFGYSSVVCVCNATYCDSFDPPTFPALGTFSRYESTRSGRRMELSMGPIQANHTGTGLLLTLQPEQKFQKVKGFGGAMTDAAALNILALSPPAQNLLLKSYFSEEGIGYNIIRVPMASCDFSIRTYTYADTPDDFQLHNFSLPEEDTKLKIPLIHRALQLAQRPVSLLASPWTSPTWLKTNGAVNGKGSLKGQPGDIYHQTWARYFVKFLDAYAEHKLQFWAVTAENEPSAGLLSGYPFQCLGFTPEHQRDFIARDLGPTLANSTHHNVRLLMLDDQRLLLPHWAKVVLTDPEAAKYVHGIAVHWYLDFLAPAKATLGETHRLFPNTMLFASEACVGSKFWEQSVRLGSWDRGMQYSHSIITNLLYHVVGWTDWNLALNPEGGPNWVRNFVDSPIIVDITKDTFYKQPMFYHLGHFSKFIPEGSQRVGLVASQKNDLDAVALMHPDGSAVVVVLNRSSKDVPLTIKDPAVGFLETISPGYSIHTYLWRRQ
3',5'-cyclic-AMP phosphodiesterase 4B (Homo sapiens), sequence (Q07343 whole entry, looked up): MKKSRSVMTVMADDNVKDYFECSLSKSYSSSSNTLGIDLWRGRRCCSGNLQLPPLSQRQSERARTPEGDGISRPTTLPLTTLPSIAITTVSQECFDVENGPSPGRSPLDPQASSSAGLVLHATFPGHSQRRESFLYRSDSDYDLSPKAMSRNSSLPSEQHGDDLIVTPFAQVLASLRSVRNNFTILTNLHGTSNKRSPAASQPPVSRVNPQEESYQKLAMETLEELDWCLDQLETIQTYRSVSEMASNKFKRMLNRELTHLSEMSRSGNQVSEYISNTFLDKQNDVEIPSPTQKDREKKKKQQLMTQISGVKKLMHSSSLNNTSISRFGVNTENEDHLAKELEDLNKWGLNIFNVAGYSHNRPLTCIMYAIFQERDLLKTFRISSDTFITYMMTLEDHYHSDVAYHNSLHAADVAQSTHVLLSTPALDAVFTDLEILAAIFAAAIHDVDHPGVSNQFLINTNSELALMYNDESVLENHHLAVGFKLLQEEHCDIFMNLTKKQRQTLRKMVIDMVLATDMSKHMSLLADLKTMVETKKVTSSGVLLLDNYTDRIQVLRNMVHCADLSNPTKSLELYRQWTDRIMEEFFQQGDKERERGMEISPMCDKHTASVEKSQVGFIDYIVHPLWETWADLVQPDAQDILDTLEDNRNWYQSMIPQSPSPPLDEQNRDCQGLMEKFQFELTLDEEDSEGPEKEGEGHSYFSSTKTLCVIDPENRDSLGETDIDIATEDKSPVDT
Cytochrome P450 3A4 (Homo sapiens), sequence (P08684 whole entry, looked up): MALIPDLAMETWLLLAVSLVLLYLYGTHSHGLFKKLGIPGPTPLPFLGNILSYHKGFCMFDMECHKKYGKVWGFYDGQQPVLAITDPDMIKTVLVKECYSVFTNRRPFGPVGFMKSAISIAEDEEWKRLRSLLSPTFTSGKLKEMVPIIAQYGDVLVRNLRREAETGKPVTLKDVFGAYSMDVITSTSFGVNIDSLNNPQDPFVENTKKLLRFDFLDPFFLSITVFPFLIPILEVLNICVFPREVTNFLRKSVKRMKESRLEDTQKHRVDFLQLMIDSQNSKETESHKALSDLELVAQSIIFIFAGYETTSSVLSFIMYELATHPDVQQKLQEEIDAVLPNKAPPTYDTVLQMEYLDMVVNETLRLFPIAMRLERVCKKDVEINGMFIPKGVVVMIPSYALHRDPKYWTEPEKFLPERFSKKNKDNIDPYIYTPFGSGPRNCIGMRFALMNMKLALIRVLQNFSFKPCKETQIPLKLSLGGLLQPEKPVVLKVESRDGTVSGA
Cytochrome P450 1A2 (Homo sapiens), sequence (P05177 whole entry, looked up): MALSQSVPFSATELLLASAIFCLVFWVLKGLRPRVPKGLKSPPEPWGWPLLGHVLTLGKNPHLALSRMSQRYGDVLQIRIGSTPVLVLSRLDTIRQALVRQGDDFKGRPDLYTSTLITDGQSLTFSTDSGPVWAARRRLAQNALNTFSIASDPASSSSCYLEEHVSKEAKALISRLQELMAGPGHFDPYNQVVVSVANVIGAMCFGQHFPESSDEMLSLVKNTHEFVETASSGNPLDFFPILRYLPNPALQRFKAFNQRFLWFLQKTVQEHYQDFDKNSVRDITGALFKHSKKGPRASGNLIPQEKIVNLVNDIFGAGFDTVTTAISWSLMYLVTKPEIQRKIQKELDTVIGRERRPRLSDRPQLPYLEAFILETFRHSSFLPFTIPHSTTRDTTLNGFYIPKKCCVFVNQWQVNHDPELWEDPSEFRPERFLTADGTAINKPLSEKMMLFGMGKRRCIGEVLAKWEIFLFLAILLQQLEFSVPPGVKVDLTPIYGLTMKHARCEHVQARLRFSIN
Cytochrome P450 2D6 (Homo sapiens), sequence (P10635 whole entry, looked up): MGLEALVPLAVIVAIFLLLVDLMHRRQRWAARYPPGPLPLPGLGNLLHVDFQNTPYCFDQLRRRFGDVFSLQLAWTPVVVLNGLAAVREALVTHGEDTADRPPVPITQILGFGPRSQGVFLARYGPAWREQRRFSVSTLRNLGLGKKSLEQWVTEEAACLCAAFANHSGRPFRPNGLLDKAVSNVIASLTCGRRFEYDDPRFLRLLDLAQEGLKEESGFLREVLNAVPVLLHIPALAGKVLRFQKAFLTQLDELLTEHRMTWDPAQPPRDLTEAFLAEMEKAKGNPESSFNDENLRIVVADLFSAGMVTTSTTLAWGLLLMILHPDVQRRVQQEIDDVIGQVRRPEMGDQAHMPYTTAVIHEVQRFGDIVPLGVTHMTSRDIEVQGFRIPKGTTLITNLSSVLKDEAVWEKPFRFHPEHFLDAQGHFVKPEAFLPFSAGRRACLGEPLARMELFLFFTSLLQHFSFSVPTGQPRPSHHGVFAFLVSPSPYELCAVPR
Alpha-galactosidase A (Homo sapiens), sequence (P06280 whole entry, looked up): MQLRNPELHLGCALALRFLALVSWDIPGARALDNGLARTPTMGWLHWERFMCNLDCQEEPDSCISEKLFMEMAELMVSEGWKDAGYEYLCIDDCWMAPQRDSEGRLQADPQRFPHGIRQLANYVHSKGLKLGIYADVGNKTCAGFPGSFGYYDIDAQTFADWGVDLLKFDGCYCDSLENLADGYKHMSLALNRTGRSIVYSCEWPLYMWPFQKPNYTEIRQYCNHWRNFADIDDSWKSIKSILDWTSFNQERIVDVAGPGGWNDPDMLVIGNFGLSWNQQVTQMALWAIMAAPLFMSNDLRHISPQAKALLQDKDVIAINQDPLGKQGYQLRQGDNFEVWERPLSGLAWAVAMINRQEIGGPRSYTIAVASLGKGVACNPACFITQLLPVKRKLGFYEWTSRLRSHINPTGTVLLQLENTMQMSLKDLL
Guanine nucleotide-binding protein G(i) subunit alpha-1 (Homo sapiens), sequence (P63096 whole entry, looked up): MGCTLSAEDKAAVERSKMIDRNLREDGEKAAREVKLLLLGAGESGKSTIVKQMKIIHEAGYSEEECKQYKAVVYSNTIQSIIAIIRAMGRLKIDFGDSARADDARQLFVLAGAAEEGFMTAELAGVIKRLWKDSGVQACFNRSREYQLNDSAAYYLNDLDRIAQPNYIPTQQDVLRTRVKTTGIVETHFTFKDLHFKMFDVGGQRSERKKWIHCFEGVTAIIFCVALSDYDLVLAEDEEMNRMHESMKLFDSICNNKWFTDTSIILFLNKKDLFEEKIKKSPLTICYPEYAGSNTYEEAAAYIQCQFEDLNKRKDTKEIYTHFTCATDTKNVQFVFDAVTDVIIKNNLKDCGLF
Pyruvate kinase (Leishmania mexicana), sequence (Q27686 2-499 E452W): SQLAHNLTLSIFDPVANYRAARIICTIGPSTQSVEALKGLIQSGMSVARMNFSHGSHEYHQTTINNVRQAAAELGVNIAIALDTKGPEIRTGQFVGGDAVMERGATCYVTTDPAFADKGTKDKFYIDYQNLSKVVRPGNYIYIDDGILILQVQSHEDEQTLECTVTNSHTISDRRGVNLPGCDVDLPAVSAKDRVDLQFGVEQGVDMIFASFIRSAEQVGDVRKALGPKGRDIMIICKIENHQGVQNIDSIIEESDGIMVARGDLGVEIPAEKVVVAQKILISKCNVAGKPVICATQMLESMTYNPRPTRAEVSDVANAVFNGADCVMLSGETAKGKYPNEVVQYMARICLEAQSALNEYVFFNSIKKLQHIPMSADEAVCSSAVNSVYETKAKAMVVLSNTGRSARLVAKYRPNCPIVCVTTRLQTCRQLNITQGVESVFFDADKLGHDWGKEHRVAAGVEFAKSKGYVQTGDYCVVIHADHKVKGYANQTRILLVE

COc1ccccc1CN1CC[C@@]2(CCCN(C(=O)c3cc(C(F)(F)F)cc(C(F)(F)F)c3)C2)C1
inactive: Potency [1] > 11.4 µM | activity change, negative = inhibition [2, 18] -0.111% | activity, negative = inhibition [3] 4.98% | Potency [4] > 46 µM | Potency [5] | Potency [6] | activity change, negative = inhibition ([7]; at 57.5 µM (top of the series)) 2.5%
2.09%: max response [7, 19]
7.48%: max response [7, 20]

N#Cc1ccc(CN2CCC3(CC2)CCN(C(=O)c2ccco2)CC3)cc1
20.4%: max response [7, 19]
24%: max response [7, 20]
inactive: Potency [1] > 11.4 µM | activity change, negative = inhibition [2, 18] -11.2% | activity, negative = inhibition [3] -4.42% | Potency [4] > 46 µM | Potency [5] | Potency [6] | activity change, negative = inhibition ([7]; at 57.5 µM (top of the series)) 1.05%

COc1ccccc1CN1CC[C@@]2(CCCN(C(=O)c3ccco3)C2)C1
8.6%: max response [7, 20]
inactive: Potency [1] > 11.4 µM | activity change, negative = inhibition [2, 18] -2.43% | activity change, negative = inhibition [8, 18] -21.8% | activity, negative = inhibition [3] -8.66% | Potency [4] > 46 µM | Potency [5] | Potency [9] | activity change, negative = inhibition ([7]; at 57.5 µM (top of the series)) 1.52%
active: Potency [10] 0.501 µM
4.46%: max response [7, 19]

O=C(Nc1cccc(F)c1)N1CCC2(CC1)CCN(C(=O)c1cc(C(F)(F)F)cc(C(F)(F)F)c1)CC2
inactive: Potency [1] > 11.4 µM | activity change, negative = inhibition [2, 18] -6.27% | activity, negative = inhibition [3] 8.94% | Potency [4] > 46 µM | Potency [6] | activity change, negative = inhibition ([7]; at 57.5 µM (top of the series)) -8.79%
-4.14%: max response [7, 19]
-9.94%: max response [7, 20]

CN(C)c1ccc(-c2ccc3ncnc(NCc4ccccc4)c3c2)cc1
-15.6%: max response [7, 20]
active: Potency [11] 0.501 µM
-18.1%: max response [7, 19]
inactive: Potency [1] > 11.4 µM | activity, negative = inhibition [3] -1.76% | Potency [12] > 46 µM | Potency [4] > 46 µM | Potency [6] | Potency [9] | activity change, negative = inhibition ([7]; at 57.5 µM (top of the series)) 2.65%

COc1ccc(C(=O)N2CCC3(CC2)CN(c2ccccn2)C3)cc1
29.6%: max response [7, 20]
15.9%: max response [7, 19]
inactive: Potency [1] > 11.4 µM | activity change, negative = inhibition [2, 18] 3.74% | activity change, negative = inhibition [8, 18] -14.4% | activity, negative = inhibition [3] -24.1% | Potency [4] > 46 µM | Potency [5] | Potency [6] | activity change, negative = inhibition ([7]; at 57.5 µM (top of the series)) 6.8%

COc1ccc(C(=O)N2CCC[C@@]3(CCN(c4ccncc4)C3)C2)cc1
-12%: max response [7, 19]
inactive: Potency [1] > 11.4 µM | activity change, negative = inhibition [2, 18] -1.81% | activity change, negative = inhibition [8, 18] -12.2% | activity, negative = inhibition [3] -6.9% | Potency [4] > 46 µM | Potency [5] | Potency [6] | activity change, negative = inhibition ([7]; at 57.5 µM (top of the series)) 0.196%
-10.7%: max response [7, 20]

C[C@@H](COc1ccccc1)N(CCCl)Cc1ccccc1
-6.85%: max response [7, 20]
-7.22%: max response [7, 19]
inactive: activity change, negative = inhibition ([2]; at 17.2 µM (top of the series)) -0.257% | activity change, negative = inhibition ([2]; at 38 µM (top of the series)) 0.967% | activity change, negative = inhibition ([8]; at 17.2 µM (top of the series)) -10.8% | activity change, negative = inhibition ([8]; at 38 µM (top of the series)) -22.8% | activity, negative = inhibition [3] 1.89% [at 17.2 µM] | Potency [12] > 46 µM and > 20.6 µM | Potency [4] > 46 µM and > 20.6 µM | Potency [5] | Potency [6] | Potency [13] | outcome [14] | outcome [15] | outcome [16] | outcome [17] | activity change, negative = inhibition ([7]; at 25.7 µM (top of the series)) 0.574%
active: Potency [11] 12.6 µM | Potency [10] 0.158 µM
